# “And” between values parts separate entries of the source, which are not always exact repeats. Identical values can stand only once. Records with an inconclusive call do not appear. The source made the active and inactive calls. Calls come from the whole dose curve; as a rule, active = well fitted curve in the direction sought with a large enough effect; inconclusive = small, poorly fitted or top-dose-only effect, or another doubt; inactive = no such curve, though single readings can be large; an effect the other way counts as inactive or inconclusive.
# Experiments:
# [1] = biological target: Cellular tumor antigen p53 (Homo sapiens) (UniProt P04637); experiment: Primary qHTS for small molecule compounds that upregulate eGFP-tagged delta133p53alpha (in N-terminal) cells. (AID 2060322); settings: NCI-H358 eGFP-delta133p53alpha fluorescence, 24 h; activation: active compounds read high; note: nearly all actives have a fitted effect of over 75% in size; note: potency is the fitted concentration of half-maximal effect;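 for activation: series mostly up to about 56 µM; 0% = DMSO vehicle and 100% = reference activator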
# Sequence of Cellular tumor antigen p53 (Homo sapiens) (P04637 whole entry, looked up): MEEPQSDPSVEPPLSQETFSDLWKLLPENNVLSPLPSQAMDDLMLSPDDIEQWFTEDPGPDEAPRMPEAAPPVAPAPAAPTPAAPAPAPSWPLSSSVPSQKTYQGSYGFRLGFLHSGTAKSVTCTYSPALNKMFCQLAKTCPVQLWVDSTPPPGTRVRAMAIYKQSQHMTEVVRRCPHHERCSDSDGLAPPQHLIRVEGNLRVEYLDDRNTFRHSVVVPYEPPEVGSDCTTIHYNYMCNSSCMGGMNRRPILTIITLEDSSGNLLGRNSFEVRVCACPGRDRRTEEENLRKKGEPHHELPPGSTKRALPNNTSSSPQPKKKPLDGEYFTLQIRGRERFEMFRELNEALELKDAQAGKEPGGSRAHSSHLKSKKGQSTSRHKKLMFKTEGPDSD
# In short: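 NCI-H358 cells pre-induced 24 h with 10 ng/ml doxycycline to express N-terminal eGFP-delta133p53alpha, then dosed 24 h at 37C without doxycycline; fixed, Hoechst-stained, GFP intensity by laser scanning cytometry, normalized to DMSO (0%) and 57.5 uM 5-azacytidine (100%).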
# [2] = biological target: Aldehyde dehydrogenase, mitochondrial (Homo sapiens) (UniProt P05091); experiment: qHTS for Inhibitors of the Aldehyde Dehydrogenase Family (ALDH2) Primary screen (AID 2061308);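 note: plate controls were vehicle for no effect and reference inhibitor for full effect; nearly all actives have a fitted effect of over 55% in size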
# [3] = biological target: Retinaldehyde dehydrogenase 3 (Homo sapiens) (UniProt P47895); experiment: qHTS for Inhibitors of the Aldehyde Dehydrogenase Family (ALDH1A3) Primary screen (AID 2061315);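 note: plate controls were DMSO vehicle for no effect and reference inhibitor for full effect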
# [4] = BET inhibitor-based combinations targeting novel dependencies in MECOM-rearranged (r) AML: SET-2 cell line (AID 2202231); settings: SET-2 AML cells viability, CellTiter-Glo luminescence, 48 h; viability: active compounds read low, concentration not given here; note: nearly all actives have a fitted effect of over 35% in size; note: potency is the fitted concentration of half-maximal effect;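 for viability: plate controls were DMSO treated cells for no effect and wells without cells for full effect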
# In short: (§1)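 Luminescent ATP readout (CellTiter-Glo) after 48 hr drug exposure gives viability. Curves span 11 concentrations and are normalized to DMSO and empty wells. Activity is reported as area under the curve and its Z-transform within each cell line.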
# [5] = BET inhibitor-based combinations targeting novel dependencies in MECOM-rearranged (r) AML: OCI-AML3 cell line (AID 2202232); settings: Potency: OCI-AML3 viability; note: nearly all actives have a fitted effect of over 35% in size; note: potency is the fitted concentration of half-maximal effect;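 for viability (% of control): series mostly up to about 46 µM; plate controls were DMSO vehicle wells for no effect and wells without cells for full effect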
# In short: as §1
# [6] = BET inhibitor-based combinations targeting novel dependencies in MECOM-rearranged (r) AML: MV-4-11 cell line (AID 2202233); note: potency is the fitted concentration of half-maximal effect; nearly all actives have a fitted effect of over 45% in size
# In short: (§2)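 Luminescent ATP readout (CellTiter-Glo, 15 min at room temperature) after 48 hr drug exposure gave viability. Dose-response curves, normalized to DMSO and empty-well controls, were summarized as area under the curve and its mean-centred Z-score.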
# [7] = BET inhibitor-based combinations targeting novel dependencies in MECOM-rearranged (r) AML: UCSD-AML1 cell line (AID 2202235); note: nearly all actives have a fitted effect of over 40% in size; note: potency is the fitted concentration of half-maximal effect;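 for viability (% of control): series mostly up to about 46 µM; plate controls were DMSO vehicle wells for no effect and blank wells for full effect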
# In short: as §2
# [8] = BET inhibitor-based combinations targeting novel dependencies in MECOM-rearranged (r) AML: AML-191 cell line (AID 2202236; note: nearly all actives have a fitted effect of over 35% in size; note: potency is the fitted concentration of half-maximal effect;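 for viability (% of control): plate controls were vehicle wells for no effect and wells without cells for full effect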)
# In short: as §1
# [9] = BET inhibitor-based combinations targeting novel dependencies in MECOM-rearranged (r) AML: AML-194 cell line (AID 2202237; note: nearly all actives have a fitted effect of over 40% in size; note: potency is the fitted concentration of half-maximal effect;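 for viability (% of control): plate controls were vehicle wells for no effect and wells without cells for full effect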)
# In short: as §1
# [10] = BET inhibitor-based combinations targeting novel dependencies in MECOM-rearranged (r) AML: HNT-34 cell line (AID 2202234); note: nearly all actives have a fitted effect of over 35% in size; note: potency is the fitted concentration of half-maximal effect;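 for viability (% of control): plate controls were vehicle wells for no effect and cell-free wells for full effect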
# In short: as §2
SMILES,Potency [1],Potency [2],Potency [3],Potency [4],Potency [5],Potency [6],Potency [7],Potency [8],Potency [9],activation [1],viability [4],Potency [10],viability (% of control) [5],viability (% of control) [10]
C=CC(=O)Nc1cccc(Nc2nc(Nc3ccc(OCCOC)cc3)ncc2F)c1,9.53 µM (active),inactive,inactive,16.6 µM (active),14.8 µM (active),1.48 µM (active),8.33 µM (active),8.33 µM (active),9.34 µM (active),–,–,–,–,–
CS(=O)(=O)c1ccc(C2=C(c3ccccc3)C(=O)OC2)cc1,–,inactive,inactive,–,inactive,–,inactive,inactive,inactive,-5.73% (inactive),95.1% (inactive),inactive,–,–
COc1cc2c(Nc3ccc(NC(=O)c4ccccc4)cc3)ncnc2cc1OCCCN1CCOCC1,–,inactive,inactive,26.3 µM (active),18.6 µM (active),–,inactive,20.9 µM (active),23.5 µM (active),32.6% (inactive),–,1.32 µM (active),–,–
CCCCc1ccc(NS(=O)(=O)c2ccc(C)c(C(=O)N3CCN(c4cccc(C)c4C)CC3)c2)cc1,–,inactive,inactive,–,inactive,–,inactive,inactive,–,-4.4% (inactive),94.4% (inactive),inactive,–,–
CN1CCN(C2CCN(C(=O)Nc3cc(Oc4ccc(NC(=O)C5(C(=O)Nc6ccc(F)cc6)CC5)c(F)c4)ccn3)CC2)CC1,26.9 µM (active),inactive,inactive,20.9 µM (active),23.5 µM (active),0.296 µM (active),–,18.6 µM (active),11.8 µM (active),–,–,–,–,–
COc1ccc(-c2c(C)nn3c(NCCN4CCOCC4)cc(C)nc23)cc1OC,–,inactive,inactive,–,inactive,–,inactive,–,–,7% (inactive),88.4% (inactive),20.9 µM (active),–,–
NC1(Cc2ccc(Cl)cc2)CCN(c2ncnc3[nH]ccc23)CC1,–,inactive,inactive,14.8 µM (active),6.61 µM (active),–,5.25 µM (active),–,–,-4.16% (inactive) and 18.8% (inactive),–,7.42 µM (active),–,–
CC[C@H](NC(=O)[C@H](CS(=O)(=O)CC1CC1)N[C@@H](c1ccc(F)cc1)C(F)(F)F)C(=O)C(=O)NC1CC1,–,inactive,inactive,–,inactive,–,inactive,inactive,inactive,21.7% (inactive),112% (inactive),inactive,–,–
O=C([C@@H](Cc1cccc(C(F)(F)F)c1)NS(=O)(=O)c1cc(F)c2c(c1)CCNC2)N1CCCC1,–,inactive,inactive,–,11.8 µM (active),20.9 µM (active),inactive,inactive,inactive,-6.33% (inactive),107% (inactive),–,–,–
O=C(Nc1ccccc1-c1cn2c(CN3CCNCC3)csc2n1)c1cnc2ccccc2n1,–,inactive,inactive,8.33 µM (active),20.9 µM (active),5.25 µM (active),8.33 µM (active),7.42 µM (active),8.33 µM (active),-29.5% (inactive),–,–,–,–
NCCOc1cc(C(=O)Nc2cc(OCCN)c3ccccc3n2)nc(C(=O)Nc2cc(OCCN)c3ccccc3n2)c1,0.193 µM (active),inactive,inactive,–,inactive,16.6 µM (active),–,inactive,–,–,78% (inactive),–,–,–
CC1CCC(n2c3cnccc3c3cnc(Nc4ccc5c(n4)CCN(C(=O)CO)C5)nc32)CC1 (stereo not drawn),23.9 µM (active),inactive,inactive,–,–,0.152 µM (active),–,–,1.21 µM (active),–,105% (inactive),–,86.5% [at 8.46 µM] (inactive),92.3% [at 8.46 µM] (inactive)
CCS(=O)(=O)N1CCC([C@@H](C)n2c(C)c(C(=O)NCc3c(OC)cc(C)[nH]c3=O)c3ccccc32)CC1,–,inactive,inactive,–,5.9 µM (active),–,inactive,inactive,–,7.16% (inactive),115% (inactive),inactive,–,–
Nc1ccc(C(=O)Nc2cccc(-c3nc(N4CCOCC4)c4oc5ncccc5c4n3)c2)cn1,–,inactive,inactive,16.6 µM (active),9.34 µM (active),–,9.34 µM (active),9.34 µM (active),8.33 µM (active),2.12% (inactive),–,14.8 µM (active),–,–
CC[C@]12C=CCN3CC[C@@]4(c5cc([C@@]6(C(=O)OC)C[C@H]7C[C@@H](C(C)(F)F)CN(Cc8c6[nH]c6ccccc86)C7)c(OC)cc5N(C)[C@H]4[C@@](O)(C(=O)OC)[C@@H]1OC(C)=O)[C@@H]32,0.199 µM (active),inactive,inactive,0.783 µM (active),0.124 µM (active),0.197 µM (active),0.139 µM (active),0.0698 µM (active),0.139 µM (active),–,–,–,–,–
Cc1nc(-c2cccnc2)sc1C(=O)Nc1ccccc1-c1cn2c(CN3CCOCC3)csc2n1,–,inactive,inactive,–,inactive,–,inactive,inactive,inactive,17.9% (inactive),115% (inactive),inactive,–,–
CCc1c2c(nc3ccc(O)cc13)-c1cc3c(c(=O)n1C2)COC(=O)[C@]3(O)CC,1.51 µM (active),inactive,inactive,0.0166 µM (active),0.0093 µM (active),0.0093 µM (active),0.0083 µM (active),0.0093 µM (active),0.0118 µM (active),–,–,–,–,–

# Reference: PubChem BioAssay (NCATS)
